# Over roughly 25,000 sequences, “ln(normalized median fluorescence intensity)” has its median near 9.3; the highest 2% begin near 10. The full list was thinned out, with the highest values kept by preference.
# Test system: PF3D7_0420300 AP2 domain 1 (GST-tagged)
# Test: gcPBM binding intensity (ln(normalized median fluorescence intensity)); higher = stronger DNA binding
# In short: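 Binding intensity values are the highest Masliner-normalised natural-log median intensity among replicate spots of either probe orientation. The binding step lasted 1 h in 1× PBS with 1% milk, 0.2 mg/ml BSA, 0.5% salmon testes DNA and 0.03% Triton X-100, using GST-tagged P. falciparum DNA-binding domains expressed in E. coli on an Agilent 4 × 180k array of primer-extended double-stranded 36-bp intergenic genomic probes plus negative controls. Alexa488 anti-GST antibody and a 488 nm scan detected bound protein.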
row,Sequence,gcPBM binding intensity (ln)
1,AATGTACACGCACCCACACACAAACAAATATAAATA [CACACA_site7319],9.81
2,TGATAATAAGCATACACACACACACCCAAAAAAAAA [CACACA_site721],10.2
3,CAAACAAACAGACACACACACACACCCAAAAATGAT [CACACA_site2430],10.4
4,CGTGAATATATGATATGTACTTATAAAAATTTGTGC [XGTACX_site5480],9.26
5,ATATATTTTATTCCTATATATATATATATATATATA [GTGCAC_negctrl_site556],9.27
6,GAAATAGAGAGACACACACACATATATTTATGTATT [CACACA_site7794],9.93
7,AAAATACATGGACACACACACACACCGATATATATA [CACACA_site5885],10.3
8,ATTATCTATCGTTTTTGTACTTACACCTTAATACAA [XGTACX_site7337],9.58
9,ATATTAACTTTTATTACACACTCTCAACTTTTATTT [CACACA_site6176],9.72
10,ATAATTAACAAATACACACACACACCCAGACAAAAA [CACACA_site4445],10.2
11,AACATACACATATACACACACACATATATACATATA [CACACA_site1093],10.2
12,TTTTGTTATATTCAATATTTATATATTATAAATATA [CACACA_negctrl_site1705],9.11
13,CGAACAAACAAATAAACACACAAAAAAAAATATATA [CACACA_site1825],9.61
14,AGTAACTAATTAAATGCATGTCGATATATATTATAT [TGCATGCA_site1038],9.35
15,TTTGAAGGAAGGGGGGGAGGGGCCATAACAAAGGAA [GTGCAC_negctrl_site408],10.4
16,TTTTCAATTTTTTATGAACACACAAAAAAAAAAAAA [CACACA_site8808],8.77
17,ACATCAAGCAGACACACACACACACCCACCCACCGA [CACACA_site371],10.2
18,TATTTATTAAAACACACACACACACCGACAAAATAA [CACACA_site4293],10.1
19,ATTAAATAAAAAAACACACACATATATACATATATA [CACACA_site3445],9.89
20,AAAAAAAAAAGACACACACACACACGGAGATATATA [CACACA_site6216],10.3
21,AAAAAATTCATATATACACACACGCACATATATATA [CACACA_site4226],9.84
22,AACTTGTATATATACACACACACACTGTCTTTTTTT [CACACA_site1963],10.2
23,TTTATTTTATCATTTGCACACGCACCCAGACATAAA [CACACA_site4347],9.39

row,Sequence,gcPBM binding intensity (ln)
1,CAGACGCACGTATTTGCACACATTGCCACGTAATTA [CACACA_site3349],9.42
2,TATACATAGAAACACACACACATATATATATATATA [CACACA_site2248],9.79
3,ATAATATATATATTTTGTACACATGAAAAGGAGGAT [XGTACX_site5034],9.52
4,AAATATAATAAAATGACACACGCATATATATATATA [CACACA_site8900],9.38
5,ATTATATATAATATAGTGCATGTAAAAAATAAAACA,9.48
6,CATATATATAAATACACACACACACCCCTTATAATT [CACACA_site4064],10.2
7,GCATATTTTATAATTTTACACACCATATAAAATAAT [CACACA_site8904],9.51
8,ATAAATATTAAAAGTACACACAGATACACTAATTAT [CACACA_site1808],9.75
9,AAAAAAAATAAAAATAGTACTCAAAAAATTATGAAT [XGTACX_site3073],9.19
10,TATACGCATATATACACACACATATATATATATATA [CACACA_site3416],9.66
11,AATGGAAAAATAGGCACACACACATATATACATATA [CACACA_site1298],10.2
12,AATACTTACCAAAATACACACACACCCAAAATATAT [CACACA_site8559],10.1
13,AAAAAAATTGGGAAAAGTACTTGCAGCTAGCTAAAA [XGTACX_site5178],9.18
14,AACAAAATAAAACACACACACAAATGTACATATATA [CACACA_site2424],10.2
15,ATTCATCTATTTTGTAGTACTAAATATATATCTACT [XGTACX_site8790],9.46
16,AAAAAAAAAAAAAATACACACATATATATATATATA [CACACA_site85],9.45
17,ATAAATAATATAAATACACACTAAAAAAAATATATA [CACACA_site4456],9.7
18,TTTTATGTAATTATTTGTACATATGCCTCTTAAACT [XGTACX_site748],9.19
19,ATTCTAAATATCAGTGCACACATTTCTACGCAAAGT [CACACA_site474],9.36
20,CACGCGCCCGGACACACACACACACCCATATATATA [CACACA_site5251],10.2
21,CATACATACGGACACACACACATATATATATATATA [CACACA_site5598],9.97
22,AAAGAAGGGGGGGGAAAAAAAAATAAAAGAGGAAAA [XGTACX_negctrl_site92],9.59
23,AGCAAAAATTAAATAAATAAATATATATATATATAT [TGCATGCA_negctrl_site449],9.12

# Reference: the supplement of paper PMC11417369
